According to PubChem BioAssay (NCI):
This is part of a sample that, as a whole, favours compounds with a hit. Of some 83,000 tested, about 20% had one in any assay.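 Each cell line was grown in a 96-well plate and treated with one concentration of compound for 48 hours. Values below 10 were considered active.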 Unmarked numbers belong to inactive results. Calls of active or inactive are those of the source.

Test system: HL-60(TB) leukemia
Experiment: NCI-60 one-dose screen, 48 h (100 = growth as untreated, 0 = no growth, -100 = all killed)
Settings: 10 µM unless noted

| Compound | growth |
| --- | --- |
| O=c1c2ccccc2nc(COc2ccccc2)n1/N=C/c1ccc(F)cc1 | 94.8% |
| COc1ccc(N=Nc2c(N)nn3c(-c4ccc(OC)c(OC)c4)ccnc23)cc1 | 92% |
| COc1ccc(C(=O)/C=C/c2ccc(Oc3nc(Nc4ccc(F)cc4)nc(N(C)C)n3)c(OC)c2)cc1 | 48.1% |
| O=C(NC(=S)N1CCN(c2ncnc3c2cnn3-c2ccccc2)CC1)c1ccc(F)cc1 | 64.8% |
| Cc1ccc(/C=C/C(=O)c2ccc(S(=O)(=O)NCCNc3nc(N(C)C)nc(N4CCOCC4)n3)cc2)cc1 | 30.7% |
| Cc1ccc2c(c1)C(=O)/C(=C/c1c[nH]c3ccccc13)S2 | 14.9% |
| N#Cc1c(NC(=O)N2CCOCC2)n(-c2ccc(OC(F)(F)F)cc2)c2cc(F)ccc12 | 91.2% |
| O=c1oc2ccc(Br)cc2cc1C1=CSc2nc3sc4c(c3c(=O)n2N=C1)CCCC4 | 45.4% |
| COc1ccc2c(c1)c(-c1cc(N)n3nc(-c4c[nH]c5ccccc45)cc3n1)cn2C | -32.4% (active) |
| Fc1ccc(N2CC(Cn3c(C(F)(F)F)cc4c(Cl)ncnc43)C2)c(F)c1 | -40.3% (active) |
| O=C(OCCOCCO)N(c1cccc(Br)c1)c1nc(SCCN2CCOCC2)nc2c1cnn2CC(Cl)c1ccc(Br)cc1 (stereo not given) | -46.8% (active) |
| N#Cc1c(Cl)nc(SCc2ccc(F)cc2)nc1-c1ccc(F)cc1 | 50.2% |
| CS(=O)(=O)Nc1cc(-c2ccc3ncnc(N4CCc5cc(F)c(Cl)cc54)c3c2)cnc1Cl | 14.3% |
| C/C(=N\Nc1ccc(C(=O)O)cc1)c1cnn(-c2cc(=O)[nH]c3ccc(C)cc23)c1C | 101% |
| Cc1ccc(CNC(=O)Cc2ccc3c(c2)CN(C2CCC(=O)NC2=O)C3=O)cc1 (stereo not given) | -23.1% (active) |
| Cn1cc(-c2cc(N)n3nc(-c4cn(C)c5ccccc45)cc3n2)c2cc(Cl)ccc21 | -26% (active) |
| CCCCCCCOc1ccc(S(=O)(=O)Nc2ccc(C)c(F)c2C(=O)O)cc1 | 89.8% |
| CCCSc1nc(NCCc2c[nH]c3ccccc23)c(C#N)c(-c2ccccc2)n1 | 70.4% |
| COc1cccc(/C=C/c2nc3ccccc3c(=O)n2CC(=O)Nc2ccccc2)c1 | 97.7% |
| Cc1cc(C)c2[nH]c(=O)c(C(c3nnnn3Cc3ccc4c(c3)OCO4)N3CCN(C)CC3)cc2c1 (stereo not given) | 129% |

| Compound | growth |
| --- | --- |
| CN1C(=O)/C(=C/c2nccs2)SC1=S | 89% |
| Brc1ccc(/C=C/c2n(Cc3ccc4ccccc4c3)c3ccccc3[n+]2Cc2ccc3ccccc3c2)cc1 | -48.7% (active) |
| O=C(Cn1nc(-c2ccccc2)ccc1=O)NNC(=S)NC1CCCCC1 | 94.8% |
| N#Cc1c(-c2cccc(Cl)c2Cl)cc(-c2c[nH]c3ccccc23)[nH]c1=O | 62.1% |
| CN(C)CCCNC(=O)c1cc(NC(=O)c2cc(NC(=O)c3ccc(C#Cc4ccccc4)cc3)cn2C)cn1C | -69.6% (active) |
| Cc1ccc(-c2nc(Nc3ccccc3C(=O)O)c3ccccc3n2)cc1 | 17.8% |
| CN(C)c1nc(NCCNS(=O)(=O)c2ccc(C3=Nc4c(N)nc(N)nc4NC(c4ccc(Cl)cc4)C3)cc2)nc(Nc2ccc(F)cc2)n1 (stereo not given) | -13.8% (active) |
| COc1cc2oc(-c3cccc(C(=O)Nc4ccc(Cl)cc4)c3)cc(=O)c2c(OCCN)c1OC | -56.5% (active) |
| Fc1ccccc1CNc1nc(SCCN2CCOCC2)nc2c1cnn2CC(Cl)c1ccc(Br)cc1 (stereo not given) | -22.8% (active) |
| CC1=C(C(=O)c2ccccc2)C(c2ccc(-n3cncn3)cc2)n2c(nc3ccccc32)N1 (stereo not given) | 86.9% |
| Cc1ccc(CSc2nc(Cl)c(C#N)c(-c3ccc(F)cc3)n2)cc1 | 42% |
| c1n[nH]cc1-c1nc2ccc3[nH]ncc3c2c2c1CC1(CC2)COC1 | 29.1% |
| CCN1C(=O)N(CC)C2NNC(Sc3c(C(=O)O)c4ccccc4n(CC(C)C)c3=O)=NC21 (stereo not given) | -53.3% (active) |
| CN1C(=O)C2(C(C#N)=C(c3ccc(Cl)cc3)Nc3c2c(-c2ccccc2)nn3-c2ccccc2)c2ccccc21 (stereo not given) | 50.3% |
| CC(=O)Nc1ccc(-n2cnc3cc(-c4ccc(O)cc4)ccc32)cc1C | 26.6% |
| COc1cc2c(c(OC)c1OC)C(=O)CC(c1cccc(NC(=O)c3cc(N)ccc3Cl)c1)O2 (stereo not given) | 52.2% |
| O=C1Nc2ccc(Cl)cc2/C1=C/c1ccc(OCc2ccccn2)cc1 | 85% |
| N/C(=N\c1nc2ccc([N+](=O)[O-])cc2s1)NC(=O)Nc1ccccc1Cl | 67.3% |
| Clc1ccc2c(N/N=C/c3c[nH]c4ccc(Br)cc34)ccnc2c1 | -74.7% (active) |
| CC1=C(C(=O)OCc2ccccc2)C(c2cccc3ccccc23)n2c(nc3ccccc32)N1 (stereo not given) | 1.4% (active) |
